Shown are actives, neighbours in structure and some others; about 1.1% of the full set was active somewhere.
BioA inh-1: blocks M. tuberculosis BioA enzyme activity; purified M. tuberculosis BioA enzyme, plate reader; inhibition, % at 9.99 µM; actives 0.096% (n = 360,000); AID 602481; in the data active means inhibition above about 40%; inconclusive means no clear call, values can overlap the other calls
BJeLR lethal: BJeLR cell viability loss; inhibition, % (concentration not given with the values); BJeLR (HRASV12) viability, CellTiter-Glo ATP luminescence, 48 h; AID 1554; actives 0.17% (n = 300,000); in the data active means inhibition above about 50%; inconclusive means no clear call, values can overlap the other calls
Mtb bLac sens: beta-lactam sensitization of Mtb H37Rv; actives 0.27% (n = 330,000); M. tuberculosis H37Rv growth with meropenem, percent inhibition; inhibition, % at 25 µM; AID 434955;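 further: growth measured after seven days incubation then overnight dye step; 0% = bacteria only wells and 100% = bacteria with antibiotic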
RecA intein inh: blocks M. tuberculosis RecA intein splicing; P9WHJ3; cell-free RecA intein splicing, fluorescence; inhibition, % (no concentration beside the values); actives 0.75% (n = 290,000); AID 2221; in the data active means inhibition above about 30%; inconclusive means no clear call, values can overlap the other calls;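 further: 0% = vehicle wells and 100% = reference inhibitor control wells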
Target sequence (P9WHJ3 whole entry, looked up): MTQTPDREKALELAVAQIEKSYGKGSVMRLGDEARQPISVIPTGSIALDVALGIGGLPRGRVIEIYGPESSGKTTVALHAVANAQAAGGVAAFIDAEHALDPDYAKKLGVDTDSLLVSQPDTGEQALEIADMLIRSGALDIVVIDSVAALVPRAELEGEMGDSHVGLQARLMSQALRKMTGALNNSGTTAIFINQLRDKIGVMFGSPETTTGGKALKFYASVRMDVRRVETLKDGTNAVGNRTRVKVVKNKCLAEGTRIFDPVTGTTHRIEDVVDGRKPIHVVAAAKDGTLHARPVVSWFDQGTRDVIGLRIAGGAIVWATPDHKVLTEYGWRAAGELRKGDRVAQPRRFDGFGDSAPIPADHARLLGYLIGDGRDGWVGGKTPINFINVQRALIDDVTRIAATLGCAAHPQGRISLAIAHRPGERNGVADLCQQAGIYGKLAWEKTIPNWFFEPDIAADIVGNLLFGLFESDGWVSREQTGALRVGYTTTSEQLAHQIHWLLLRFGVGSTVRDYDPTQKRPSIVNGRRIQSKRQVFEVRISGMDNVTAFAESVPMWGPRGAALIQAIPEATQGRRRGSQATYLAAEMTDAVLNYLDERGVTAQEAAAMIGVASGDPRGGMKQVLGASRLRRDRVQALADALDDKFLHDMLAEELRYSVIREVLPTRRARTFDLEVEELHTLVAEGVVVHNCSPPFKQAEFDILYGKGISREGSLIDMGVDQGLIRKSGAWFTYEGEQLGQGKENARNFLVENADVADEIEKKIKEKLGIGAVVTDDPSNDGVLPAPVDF
Yp Topo-I inh: Y. pestis Topo-I inhibition via cleavage products. actives 0.064% (n = 360,000). activity, % at 10 µM. Y. pestis Topo-I cleavage product accumulation, plate reader. AID 504884; in the data active means activity above about 50%, passing the limit was not always enough; inconclusive means no clear call, values can overlap the other calls
CCHFV vOTU inh: CCHFV vOTU protease inhibition | Pep-AMC fluorescence | inhibition, % at 11.5 µM | actives 0.55% (n = 370,000) | AID 651958; in the data active means inhibition above about 30%; further: 0% = vehicle wells with enzyme and 100% = no enzyme wells
BioA inh-2: inhibitors of Mycobacterium tuberculosis BioA enzyme | shares compounds with BioA inh-1 | max activity, % | purified BioA enzyme, plate reader, dose response | 310 tested, under 10 active;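 further: top concentration of the dilution series was 10 µM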
HepG2 cytotox: kills HepG2 cells | max activity, % | HepG2 cytotoxicity, plate reader | AID 651898 | 310 tested, under 10 active | shares compounds with BioA inh-1
NIH3T3 tox 5: cytotoxicity in NIH3T3 cells. shares compounds with BioA inh-1. plate reader. activity change, negative = cytotoxicity, % at 26 µM. 310 tested, under 10 active
Numbers without * were called inactive; i = inactive; ? = inconclusive; . = not tested or not shown; [ ] = another dose, or the depositor's remark. Unless noted, how the calls were made is not given here.

SMILES | BioA inh-1 | BJeLR lethal | Mtb bLac sens | RecA intein inh | Yp Topo-I inh | CCHFV vOTU inh | BioA inh-2 | HepG2 cytotox | NIH3T3 tox 5
CCOC(=O)c1ccc(N2C(=O)c3n[nH]c(C)c3C2c2ccc(OC)c(OC)c2)cc1 (stereo unspecified) | 101* | -6 | 1 | -2 | 13 | 6 | -8 | -12 | 1
CNC(=O)C[C@H]1CC[C@@H]2[C@H](COc3ccc(NC(=O)c4ccc(OC)cc4)cc3C(=O)N2C)O1 | 13 | . | . | . | . | . | . | . | .
Cc1cc(-c2ccc(N=Nc3c(S(=O)(=O)O)cc4cc(S(=O)(=O)O)cc(N)c4c3O)c(C)c2)ccc1N=Nc1c(S(=O)(=O)O)cc2cc(S(=O)(=O)O)cc(N)c2c1O | . | . | 59 | . | . | . | . | . | .
CC(=O)c1ccc(NC(=O)COC(=O)Cc2ccsc2)cc1 | 47* | . | 2 | . | 11 | -8 | -6 | 12 | -3
Nc1ccc(-n2c(N)c(C(=O)NCc3ccc4c(c3)OCO4)c3nc4ccccc4nc32)cc1 | -1 | -1 | 0 | 1 | 0 | 12 | . | . | .
COc1ccccc1NC(=O)N(C)C[C@H]1Oc2ncc(C#CCC(C)C)cc2C(=O)N([C@H](C)CO)C[C@H]1C | 0 | . | . | . | . | . | . | . | .
O=C(C[C@H]1C[C@H]2c3cc(NC(=O)c4cccnc4)ccc3O[C@H]2[C@H](CO)O1)NCc1ccccn1 | 40* | . | . | . | . | . | -2 | i | -6
Nn1c(SCc2nc3ccccc3[nH]2)nnc1-c1cccnc1 | 59* | 6 | ? | 0 | 9 | 17 | -8 | -6 | 1
C[C@@H](O)C#Cc1cnc2c(c1)C(=O)N([C@@H](C)CO)C[C@H](C)[C@@H](CN(C)Cc1cccc(C(=O)O)c1)O2 | -2 | . | . | . | . | . | . | . | .
O=C1OCCN1C(=O)[C@H]1[C@H](c2ccc([N+](=O)[O-])cc2)C(c2ccc(F)cc2)=NN1c1ccccc1 | -2 | . | . | . | -12 | 12 | . | . | .
O=C(C[C@@H]1C[C@@H]2c3cc(NC(=O)c4cccnc4)ccc3O[C@@H]2[C@@H](CO)O1)NCc1cccnc1 | 41* | . | . | . | . | . | -7 | i | -5
CN(C(=O)CSc1nc2ccccc2c(=O)n1-c1ccccc1Cl)C1CCS(=O)(=O)C1 (stereo unspecified) | 50* | . | -1 | . | 15 | 9 | 10 | -8 | 1
CCC(=O)N[C@H]1CC[C@H](CC(=O)NCc2ccc(OC)cc2)O[C@H]1CO | -2 | . | . | . | . | . | . | . | .
Cc1noc(C)c1NC(=O)Nc1cccc2c1O[C@@H](CN(C)Cc1ccncc1)[C@@H](C)CN([C@@H](C)CO)C2=O | -2 | . | . | . | . | . | . | . | .
COc1ccc(F)cc1C(=O)C1CCCN(C(=O)c2ccc(C(C)=O)s2)C1 (stereo unspecified) | 71* | -1 | 4 | 6 | 11 | -1 | -8 | -16 | -3
CC1=C(C(=O)N(C(C)C)C(C)C)CC(CC(=O)NCc2cccc3ccccc23)C(=O)N1CCCN1CCCC1=O (stereo unspecified) | -2 | . | . | . | . | 6 | . | . | .
O=C(Nc1cccnc1)c1ccc(Oc2ccccc2)cc1 | 69* | -4 | 6 | 1 | -4 | 2 | -9 | -8 | 6
Nn1c(SCCOc2ccccc2)nnc1-c1cccnc1 | 74* | -9 | 3 | 1 | 2 | -1 | 3 | -8 | -5
CC(=O)c1ccc(C(=O)N2CCCC(Nc3ccccc3)C2)s1 (stereo unspecified) | 64* | -6 | ? | 2 | 2 | -8 | -8 | 24 | -1
Cc1nn(-c2ccccc2)c2c1C(c1ccc(Br)s1)C(C#N)=C(N)O2 (stereo unspecified) | . | . | . | . | -2 | . | . | . | .
C=CCn1c(SCC(=O)c2ccccc2)nnc1-c1cc2ccccc2o1 | 1 | -5 | 3 | -1 | 41 | 2 | . | . | .
COc1cc(C2Nc3cccc4cccc(c34)N2)cc(OC)c1OC(C)=O | . | -11 | -18 | 0 | -13 | 3 | . | . | .
O=C(CSc1nnc(-c2ccncc2)n1-c1ccc(Cl)cc1)NCc1cccs1 | 47* | 3 | -1 | 1 | -2 | -11 | -10 | -13 | -8
O=C(CN1C(=O)/C(=C/c2cccc(Br)c2)SC1=S)Nc1cccnc1 | 88* | -7 | -2 | 8 | 17 | -4 | 5 | 4 | 0
O=C(c1c[nH]c(C(=O)C(Cl)(Cl)Cl)c1)c1c(F)cccc1F | -1 | 11 | -2 | 14 | 0 | -4 | . | . | .
SMILES | BioA inh-1 | BJeLR lethal | Mtb bLac sens | RecA intein inh | Yp Topo-I inh | CCHFV vOTU inh | BioA inh-2 | HepG2 cytotox | NIH3T3 tox 5
O=C(C[n+]1cc(-c2ccc(Cl)cc2)n2c1CCC2)N1c2ccccc2Sc2ccccc21 | 61* | 1 | 99 | 1 | 2 | 13 | -6 | -11 | 0
C[C@H]1CN([C@@H](C)CO)S(=O)(=O)c2ccc(C#CC3CCCC3)cc2O[C@@H]1CN(C)S(C)(=O)=O | 3 | . | . | . | . | . | . | . | .
CCCc1[nH]nc2c1C(Cc1ccccc1)C(C#N)=C(N)O2 (stereo unspecified) | -1 | 8 | -4 | 28 | 10 | -3 | . | . | .
Nc1nc(-c2ccco2)c(-c2ccco2)s1 | . | -7 | 86 | -1 | 5 | 11 | . | . | .
O=C(Nc1ccc(NS(=O)(=O)c2ccccc2)cc1)c1cccnc1 | 52* | 3 | -5 | 0 | -4 | 0 | 9 | -9 | -3
O=C(C[C@@H]1C[C@@H]2c3cc(NC(=O)c4cccnc4)ccc3O[C@@H]2[C@@H](CO)O1)NCc1cccc(F)c1 | 51* | . | . | . | . | . | -8 | i | 1[23.5 µM]
COc1ccc(NS(=O)(=O)c2ccc(O)c(NC(=O)c3ccc(S(=O)(=O)N4CCCCCC4)cc3)c2)cc1 | 0 | 15 | -2 | 0 | 20 | 1 | . | . | .
Oc1ccccc1/C=N/Nc1nccnc1Cl | 3 | 31 | 67 | 0 | 4 | 8 | . | . | .
CO[C@H]1CN(C)C(=O)c2ccc(NC(C)=O)cc2OC[C@@H](C)N(C(=O)c2ccc(F)cc2)C[C@H]1C | 50* | . | . | . | . | . | 10 | i | -5
O=C1CCCc2c1cc(C(=O)NCc1ccco1)c(=O)n2-c1ccc(Cl)cc1 | 50* | -1 | 5 | 3 | 4 | 2 | 3 | 21 | 2
CC(=O)N1C[C@@H]2[C@H](c3ccccc31)[C@@H](CO)N2C(=O)CC1CC1 | -7 | . | . | . | . | . | . | . | .
O=C(Nc1ccccc1Cl)C(Cl)C(=O)c1ccccc1 (stereo unspecified) | 1 | . | . | . | 9 | 14 | . | . | .
CC(=O)c1ccc(C(=O)NC2CCCN(Cc3ccccc3F)C2)s1 (stereo unspecified) | 46* | -4 | -5 | 0 | -1 | -8 | -7 | -9 | 5
C#CCSc1nnc(-c2sc(-c3ccccc3)nc2C)n1C | 60* | -3 | 77 | -2 | -2 | -13 | -3 | -14 | 3
CN(C)C(=O)c1cccc(-c2ccc3c(c2)[C@H]2[C@H](CCN2Cc2nccs2)[C@H](CO)N3)c1 | -1 | . | . | . | . | . | . | . | .
